# Laboratory results from the supplement of paper PMC12636033.
# ± gives the standard deviation of the averaged measurements. In all, about 33,000 sequences were measured (“E-score (rank enrichment, -0.5 to 0.5)”: median about -0.0075, highest 2% from about 0.23 on). The list comes from a sample in which the highest values are over-represented; it also holds similar and randomly drawn sequences.
# System: WT Max(13-93) synthetic (M65Nle)
# Assay: PBM 8-mer E-score (E-score (rank enrichment, -0.5 to 0.5)); higher = stronger preferential binding
# Protocol: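 Protein binding microarray (universal PBM chip covering all 10-mers in fixed probe flanks) with chemically synthesized human Max(13-93) bHLH-LZ analogs (not full-length Max) bearing noncanonical residues (hArg, Tha, Aib, Nle at 65) and aromatic Cys staples. Read-out per 8-mer (and its reverse complement): E-score (rank-based enrichment, -0.5 to 0.5) and Z-score of median probe intensity.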
row,Sequence,PBM 8-mer E-score
1,AAGCATGT,0.277 ± 0.024
2,ACCACGCG,0.361 ± 0.016
3,GGTAAACA,0.0182 ± 0.025
4,GATAGGTA,0.24 ± 0.073
5,ACATGGGG,0.273 ± 0.033
6,ATAATTTC,0.0565 ± 0.03
7,ATATAAAA,0.257 ± 0.14
8,CAATAATC,0.00647 ± 0.1
9,ATAGAAAA,0.134 ± 0.016
10,ATACAAAG,0.0198 ± 0.057
11,AATCATGT,0.235 ± 0.066
12,GAACACTC,-0.0859 ± 0.0037
13,CCCAATGA,0.0385 ± 0.031
14,GCCAACGA,-0.0918 ± 0.043
15,ACAATGCC,0.0109 ± 0.11
16,TATGTGAA,0.254 ± 0.13
17,ACGCGCGG,0.118 ± 0.018
18,CATGTAAA,0.203 ± 0.052
19,GGCGTGCA,0.0504 ± 0.037
20,ACGCACGC,0.205 ± 0.014
21,CCGAAAGA,-0.0212 ± 0.033
22,CCGTGCCA,-0.0364 ± 0.14
23,AATATTAG,0.152 ± 0.15
24,ATGATAAA,0.181 ± 0.084
25,AGTCTGGC,-0.226 ± 0.12

row,Sequence,PBM 8-mer E-score
1,GCAACCAA,0.00549 ± 0.078
2,ACCGCACC,-0.0552 ± 0.13
3,AAATGCAT,0.229 ± 0.035
4,CAGCATAG,-0.0673 ± 0.062
5,TCAGATCA,-0.0835 ± 0.073
6,CTCCCAGA,-0.18 ± 0.049
7,TCATGCGA,0.034 ± 0.055
8,GCAGACCA,-0.213 ± 0.1
9,CATGCAAC,0.287 ± 0.054
10,AATATGTG,0.273 ± 0.036
11,ACTCCGAT,-0.0923 ± 0.047
12,CTACCTAA,0.0741 ± 0.11
13,AACACATT,0.13 ± 0.017
14,ATATGTAA,0.239 ± 0.05
15,AGAGGACA,-0.0937 ± 0.095
16,ATACGCAC,0.0776 ± 0.052
17,ATTAAACG,0.255 ± 0.023
18,AAAATGTG,0.205 ± 0.015
19,CCATAACA,0.236 ± 0.036
20,ACGCACAT,0.267 ± 0.02
21,AGTGGAGG,0.0658 ± 0.0029
22,CGTGTATA,0.266 ± 0.0089
23,CGTACACG,0.257 ± 0.018
24,AATACCAC,0.232 ± 0.0071
25,CGGGCTCA,-0.237 ± 0.039

row,Sequence,PBM 8-mer E-score
1,GGCATCCA,-0.0611 ± 0.057
2,AATGACTG,0.102 ± 0.018
3,ACATTGTC,0.19 ± 0.033
4,CTGTTGCA,0.0892 ± 0.013
5,AAAAAGGC,0.109 ± 0.096
6,AGGCGAAG,-0.078 ± 0.072
7,AAAAGAGT,0.0215 ± 0.025
8,AAACTACA,0.219 ± 0.021
9,CACACGAG,0.105 ± 0.0042
10,CATAACAA,0.251 ± 0.042
11,CAACACGC,0.195 ± 0.0099
12,ATGGAACC,-0.166 ± 0.054
13,CGCACCCA,0.0267 ± 0.1
14,CATTATAA,0.107 ± 0.051
15,CCCTCCTA,0.0972 ± 0.061
16,CTATCTGC,-0.0743 ± 0.063
17,CTGCATTA,0.0253 ± 0.0015
18,AAGATACA,0.258 ± 0.015
19,GTATGTCA,0.246 ± 0.028
20,CCATGGTC,0.0328 ± 0.1
21,ATGATTTA,0.178 ± 0.027
22,ATCATATG,0.233 ± 0.0053
23,ATATGGTA,0.241 ± 0.069
24,GAAAGCCA,-0.0183 ± 0.048
25,CGCGATGA,-0.0499 ± 0.057

row,Sequence,PBM 8-mer E-score
1,CCATCCAC,0.155 ± 0.16
2,CTAAACCC,0.00702 ± 0.049
3,AAATCGAT,-0.116 ± 0.11
4,CCCACGCC,-0.00325 ± 0.11
5,CAACTATA,0.119 ± 0.098
6,AGGGAGCC,-0.227 ± 0.056
7,AGTGGCAC,0.0667 ± 0.064
8,CTTTATAA,0.127 ± 0.026
9,CTATGTAA,-0.0284 ± 0.05
10,GTAAAATA,0.0829 ± 0.0054
11,ATTAATAA,0.195 ± 0.023
12,ACGTGCCG,0.206 ± 0.029
13,ACAGTATC,0.235 ± 0.0095
14,CTTGCGTA,0.0635 ± 0.052
15,AGGGCTAT,-0.0385 ± 0.038
16,TGAGATAA,0.116 ± 0.07
17,ATGAACCA,0.145 ± 0.06
18,AAGCTCCC,-0.171 ± 0.036
19,ATTTTGTG,0.145 ± 0.021
20,CAATATTA,0.157 ± 0.12
21,CCGTGCGC,0.0359 ± 0.14
22,ACCCAGAG,-0.0559 ± 0.026
23,ACACATCT,0.0507 ± 0.12
24,ACCTGGGC,-0.318 ± 0.086
25,ACGTGATG,0.281 ± 0.036

row,Sequence,PBM 8-mer E-score
1,AACAGCCA,0.0334 ± 0.032
2,CCAAACAG,-0.0488 ± 0.037
3,ACCACGCC,0.0629 ± 0.16
4,ATTACATA,0.24 ± 0.039
5,AAATTAAA,0.198 ± 0.044
6,AAGCGTAG,-0.0452 ± 0.033
7,ACATATCA,0.252 ± 0.013
8,CCGCGTAG,-0.0165 ± 0.042
9,ACCCGCCC,0.0569 ± 0.092
10,ATATATAA,0.246 ± 0.086
11,GAAAATGA,0.0385 ± 0.12
12,CAGTGAAC,0.0267 ± 0.035
13,CAGCATGA,0.128 ± 0.022
14,ATATCATA,0.184 ± 0.031
15,AGCCGCTA,-0.263 ± 0.022
16,CATTCATA,0.243 ± 0.071
17,GGCAGATA,0.116 ± 0.062
18,CCATTAGA,-0.222 ± 0.029
19,AATACCAG,-0.0097 ± 0.088
20,ACGGGGAG,0.0661 ± 0.065
21,ATGCATCG,0.0483 ± 0.15
22,TAGATTGA,-0.00515 ± 0.13
23,ATTAGACG,0.136 ± 0.028
24,ATATAACC,0.0791 ± 0.029
25,AAGTGGCT,0.0496 ± 0.069

row,Sequence,PBM 8-mer E-score
1,CATGTGAA,0.249 ± 0.059
2,AATGATAG,0.166 ± 0.08
3,GACCAGCC,-0.205 ± 0.093
4,GCAATGGC,0.0112 ± 0.019
5,ACTGAGAC,-0.109 ± 0.043
6,GACGAGTA,0.0201 ± 0.095
7,GGTGTAAC,-0.0257 ± 0.043
8,GGGGGCTA,-0.0501 ± 0.18
9,TGTGTCAA,0.254 ± 0.011
10,CTTCTCCC,0.0392 ± 0.039
11,ATGCATGA,0.244 ± 0.02
12,ATTAATTC,0.159 ± 0.18
13,ACCCACGA,-0.0551 ± 0.047
14,ATTAACAC,0.247 ± 0.019
15,CAGGCCCC,-0.0835 ± 0.04
16,ATGGTAAT,0.24 ± 0.019
17,AAGGCCCA,-0.0696 ± 0.03
18,ATGATTAA,0.0011 ± 0.15
19,GTGTCCTA,-0.012 ± 0.016
20,AAGTACAC,0.235 ± 0.075
21,CAAAAGGC,-0.00832 ± 0.029
22,ATTGCATG,0.163 ± 0.15
23,CGCGGCCA,-0.0571 ± 0.036
24,GTTTCGTA,0.0743 ± 0.067
25,AACGCAGT,-0.173 ± 0.062

row,Sequence,PBM 8-mer E-score
1,TATCAACA,0.192 ± 0.053
2,TCTGAAGA,-0.204 ± 0.095
3,ATGCAGGG,0.0122 ± 0.03
4,AGGAGCAA,-0.034 ± 0.032
5,CAAGTATA,0.0775 ± 0.011
6,GGTGTATA,0.108 ± 0.039
7,CGGAACAG,-0.184 ± 0.097
8,ATTACTAC,0.264 ± 0.03
9,AGTGTCAA,0.122 ± 0.14
10,GATGTGTA,-0.0106 ± 0.19
11,AATGCAAC,0.172 ± 0.014
12,CATCTCTA,-0.0266 ± 0.00032
13,CCTATACG,0.0369 ± 0.014
14,TCAAAGGA,0.0761 ± 0.07
15,CCGCCGAA,-0.156 ± 0.022
16,CAAGCACC,-0.0769 ± 0.043
17,AAAGACAA,0.2 ± 0.078
18,CTTTCCGC,-0.00053 ± 0.0035
19,TAAGGTAA,0.156 ± 0.086
20,AGCATGTC,0.157 ± 0.0017
21,AACATGTT,0.137 ± 0.042
22,GGAAGTAA,0.238 ± 0.048
